Screening results deposited in PubChem BioAssay by several laboratories.
The list is not random: actives were taken first. Their share in the collection is about 2.6%.
697 NFkB inh: lowers PMA/ionomycin-induced NF-kB signal in 697 B cells | 697 B-cell NF-kB luciferase reporter, 16 h | inhibition, % at 4 µM | hit rate 0.33% among 330,000; in the data active = inhibition above about 35%
H9c2 protect: modulators protecting cardiomyocytes from myocardial damage | H9c2 cardiomyocytes, H2O2 injury protection, ATPLite, 2 h | hit rate 0.63% among 360,000 | protection from H2O2 cell death, % at 20 µM;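 active = compounds giving at least 50% protection of heart cells from peroxide-induced death in the single-dose screen, raw or plate-pattern-corrected value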;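 note: 0% = DMSO wells with peroxide and 100% = DMSO wells without peroxide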
H9c2 TAG inh: reduces triacylglycerol accumulation in H9c2 cells. hit rate 0.66% among 230,000. Nile Red lipid (TAG) fluorescence; cells loaded with 200 µM oleic acid. inhibition, % at 12.5 µM;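 active = pattern-corrected inhibition of lipid staining of at least 50% with the nuclear-stain viability signal not falling by more than 50%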;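 note: 0% = DMSO wells and 100% = triacsin C control wells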
Jurkat NFkB inh: lowers PMA/ionomycin-induced NF-kB signal in Jurkat cells | PMA/ionomycin-induced NF-kB luciferase reporter, luminescence | inhibition, % at 4 µM | hit rate 0.53% among 330,000; in the data active = inhibition above about 50%
COUP-TFII inh: NR2F2 (human) inhibition, primary screen; P24468; HEK293T NGFI-A luciferase reporter, luminescence; inhibition, % at 8.6 µM; hit rate 0.7% among 370,000; AID 686940;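 active = inhibition above a per-plate cutoff, mean inhibition of test wells between control levels plus 3 SD, cut at about 38% in these data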;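 note: cells cotransfected with COUP-TFII expression vector driving the NGFI-A reporter; 0% = median of COUP-TF2 test wells and 100% = reporter-only cells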
Target sequence (P24468 whole entry, looked up): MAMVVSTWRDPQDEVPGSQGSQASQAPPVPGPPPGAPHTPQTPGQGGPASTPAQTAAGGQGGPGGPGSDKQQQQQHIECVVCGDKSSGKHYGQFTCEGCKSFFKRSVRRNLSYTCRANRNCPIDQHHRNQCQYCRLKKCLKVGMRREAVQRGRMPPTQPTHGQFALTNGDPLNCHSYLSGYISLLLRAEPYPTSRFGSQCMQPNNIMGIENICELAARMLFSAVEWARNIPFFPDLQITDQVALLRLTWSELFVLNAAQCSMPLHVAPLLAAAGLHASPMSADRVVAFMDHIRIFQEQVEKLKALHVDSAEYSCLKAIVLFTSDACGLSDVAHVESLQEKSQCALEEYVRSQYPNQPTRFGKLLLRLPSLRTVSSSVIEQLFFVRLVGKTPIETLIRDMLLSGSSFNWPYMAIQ
Gli-Sufu block: blocks Gli-Sufu signaling in a luciferase reporter; Sufu-KO-LIGHT fibroblasts, Gli luciferase reporter luminescence; inhibition, % at 5 µM; hit rate 0.74% among 340,000; AID 588413;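 active = inhibition above about 55%, limit read from the data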;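 note: 0% = DMSO-treated cells and 100% = wells with medium but no cells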
697 NFkB conf: inhibitors of the PMA/ionomycin-induced NF-kB reporter in 697 B cells, retest; hit rate 35% among 2,000; inhibition, % at 4 µM; shares compounds with 697 NFkB inh; 697 B-cell NF-kB luciferase, 16 h; AID 449746; in the data active = inhibition mostly above about 28%, no sharp cut-off; inactive = mostly below about 22%
Gli antag conf: Gli-SUFU antagonism confirmation, single concentration | shares compounds with Gli-Sufu block | Sufu-KO-LIGHT cells, Gli luciferase reporter, luminescence | inhibition, % at 5 µM | hit rate 40% among 2,500;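 active = mean inhibition at 5 µM reaching about 45%, limit read from the data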;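 note: plate controls were DMSO-treated cells for no effect and wells lacking cells for full effect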
Gli cytotox: counter-screen for Gli-SUFU antagonists: cytotoxicity; cytotoxicity, % at 5 µM; hit rate 32% among 2,500; shares compounds with Gli-Sufu block; Sufu-KO-LIGHT cells cytotoxicity, ATP luminescence;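 active = mean cytotoxicity at 5 µM above about 25%, limit read from the data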;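 note: cells exposed to compound overnight for roughly 16 to 18 hours; plate controls were DMSO wells with cells for no effect and medium without cells for full effect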
Wnt3a counter: counter-screen for Gli-SUFU antagonists: Wnt3a reporter inhibition; inhibition, % at 6.25 µM; shares compounds with Gli-Sufu block; hit rate 20% among 2,500; Wnt-LIGHT cells, Wnt3a-driven luciferase reporter, luminescence; AID 651995;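 active = mean inhibition above about 25%, limit read from the data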
VP16 Luc counter: counter-screen for COUP-TFII antagonists: inhibitors of VP16. shares compounds with COUP-TFII inh. HEK293 Gal4-VP16 luciferase reporter, luminescence. inhibition, % at 8.5 µM. hit rate 25% among 2,500. AID 687007; in the data active = inhibition above about 13%
NR2F2 inh conf: confirmation of human COUP-TFII (NR2F2) inhibitors; hit rate 45% among 2,500; shares compounds with COUP-TFII inh; HEK293 NGFI-A luciferase reporter, luminescence; inhibition, % at 8.5 µM;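 active = mean inhibition over three repeats above a set limit taken from the earlier primary screen, cut at about 38% in these data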;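 note: 100% = cells given the luciferase reporter alone without the COUP-TF2 vector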
Starred values were filed as active, the others as inactive; x = not tested or not shown.

SMILES	697 NFkB inh	H9c2 protect	H9c2 TAG inh	Jurkat NFkB inh	COUP-TFII inh	Gli-Sufu block	697 NFkB conf	VP16 Luc counter	NR2F2 inh conf	others
Cc1ccc(C(=O)c2cccc(N)c2)cc1C	36.6*	-0.6	x	-4.7	71.6*	13.7	-11.8	61.7*	40.9*
COc1ccc(CCN2CC(C(=O)NCCc3ccc(C(F)(F)F)cc3)CCC2=O)cc1 (stereo not drawn)	-23.3	-0.6	x	-16.8	1.8	51.9	x	x	x	Gli antag conf=9.3;Gli cytotox=17.0;Wnt3a counter=-53.0
O=C(CCc1ccccc1)N[C@H]1[C@H](OC(=O)c2ccco2)CCC[C@]12C(=O)N(Cc1ccccc1)c1ccccc12	x	x	x	x	9.5	x	x	x	x
COc1ccc(-c2noc(CCCC(=O)O)n2)cc1	74.0*	-1.0	-4.5	48.2	82.8*	43.0	58.1*	81.3*	80.0*
COc1ccc(CN2C(C(=O)NCC(C)C)CSCCS2(=O)=O)cc1 (stereo not drawn)	x	x	x	x	-15.5	x	x	x	x
Cc1ccc(/C=C2\SC(=S)N(CCCC(=O)NNC(=O)c3ccccc3O)C2=O)cc1	87.5*	55.3*	2.4	30.1	70.0*	60.4*	76.2*	23.1*	38.5*	Gli antag conf=58.9*;Gli cytotox=13.9;Wnt3a counter=100.4*
COc1ccc(-c2cc3nc4n(c(=O)c3s2)CCC4)cc1	-116.7	-11.5	x	-25.2	-33.7	23.9	x	x	x
Clc1ccc(SCc2cc(-c3ccccc3)on2)cc1	29.3	-13.6	12.1	-1.1	-19.7	-11.4	x	x	x
CCOC(=O)Cc1ccc(NC(=O)c2ccc(C(C)(C)C)cc2)cc1	89.7*	-14.6	49.3	46.8	57.6*	60.1*	64.0*	45.8*	53.3*	Gli antag conf=67.9*;Gli cytotox=22.2;Wnt3a counter=100.9*
Cc1ccc(/C=C2\SC(=S)N(CCCC(=O)NC3CCCC3)C2=O)cc1	85.3*	-4.8	x	18.8	42.1*	15.6	79.6*	12.2	21.1
COc1cccc(N2CCN(c3ncnc4c3[nH]c3ccc(F)cc34)CC2C)c1 (stereo not drawn)	71.2*	-35.3	-31.1	10.4	90.8*	91.2*	91.4*	92.3*	108.5*
COC(=O)CSc1nnc(-c2ccc(NS(=O)(=O)c3ccc(C)c(C)c3)cc2)o1	x	x	x	x	-1.1	x	x	x	x
Cc1ccc(/C=C2/SC(=S)N(CCCC(=O)Nc3ccc(O)cc3)C2=O)cc1	87.7*	-13.9	1.2	2.1	70.0*	62.1*	93.3*	-78.2	-12.9	Gli antag conf=67.1*;Gli cytotox=26.3*;Wnt3a counter=35.3*
CC1CC(C)(C)Nc2ccc(OC(=O)c3ccco3)cc21 (stereo not drawn)	53.4*	-29.8	x	4.2	44.6*	8.5	63.1*	17.6*	36.1
Cc1ccc(C2(c3ccc(C)cc3)CC2C(=O)Nc2ccc([N+](=O)[O-])cc2O)cc1 (stereo not drawn)	97.3*	-16.8	x	23.4	67.0*	21.8	96.8*	1.4	23.5
CN1CCCCC(NC(=O)C23CC4CC(CC(C4)C2)C3)C1=O (stereo not drawn)	x	x	x	x	-1.0	x	x	x	x
O=C(Nc1nccs1)c1cc2c(s1)CCCCC2	-306.9	-26.3	-28.9	-39.3	41.7*	8.0	-356.5	-55.3	-9.8
COC(=O)[C@]12C[C@H](CC(=O)N3CCN(C(=O)c4ccco4)CC3)C(=O)N(Cc3ccco3)C1=C[C@H](C(C)C)O[C@@H]2C1CC1	x	x	x	x	15.8	x	x	x	x
Nc1[nH]c(C(=O)c2ccc(Br)cc2)c(-c2ccc(Cl)cc2)c1C(=O)NCCc1c[nH]c2ccccc12	x	x	x	x	3.2	x	x	x	x
CCOC(=O)[C@]12CCCC3=C1N(CCC3)C(=O)[C@@H](CC(=O)N1CCOCC1)C2	x	x	x	x	-3.0	x	x	x	x
COC(=O)c1ccc(-c2nc(O)c(C)s2)cc1	-1.1	-9.6	x	7.1	-0.4	-8.4	x	x	x
COCc1cc(N2CCN(C(=O)OC(C)(C)C)C[C@H]2C)ccc1Br	x	x	x	x	13.8	x	x	x	x
